# Compound activity (PubChem)
# BRCA1 expr up = increases BRCA1 expression; MCF7-BRCA1-FFLuc reporter, luminescence, 48 h; response scale: scaled: vehicle 0%, 10 µM genistein 100%; Potency, µM (highest dose often 46.1 µM), hits mostly activators; 380,000 tested, 1.1% active; further: nearly all actives have a fitted effect of over 80% in size
#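 MCF7-BRCA1-FFLuc, 2000 cells/well; 2 h attach, 37 °C/5% CO2; compound 48 h; luciferase substrate 15 min; luminescence end-point. Norm. to genistein 10 microM max activation and DMSO; concentration-response curves fitted.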
# p53 reactivator = mutant p53 re-activation in reporter cells | Potency, µM (highest dose often 92.2 µM), hits mostly activators | AID 504706 | 320,000 tested, 0.063% active | H1299 p53-A138V BP100-luciferase reporter, luminescence, 24 h; further: nearly all actives have a fitted effect of over 45% in size
#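 p53-null H1299 cells stably carrying temperature-sensitive p53-A138V and a BP100-luciferase reporter were pinned with compounds (4-point, 1:5 series) and held 24 hrs at 37 deg C. Luminescence was read 10 min after detection reagent.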
# TCR act = activates T cell receptor signaling; AID 504894; Potency, µM (highest dose often 9.22 µM), actives largely listed as activators; 330,000 tested, under 10 active; primary human leukocytes, anti-CD3, IL-2 HTRF, 48 h
#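 1) Mix primary human leukocytes, a-CD3 beads and compound. 2) Incubate 48 hr. 3) Add HTRF IL-2 reagents (a-IL-2-K, a-IL-2-d2).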
# N370S GC = inhibitors or activators of N370S glucocerebrosidase for Gaucher disease; P04062; N370S GC spleen homogenate, 4MU-glucoside fluorescence; Potency, µM (highest dose often 59.4 µM), most hits filed as inhibitors; 330,000 tested, 0.092% active; AID 2101
# TSHR antag = antagonists of human thyroid stimulating hormone receptor | P16473 | TSHR-expressing cells, TSH-stimulated cAMP HTRF, 2 h; stronger effect = lower value | activity change, negative = inhibition, % at 11.5 µM | 330,000 tested, 0.2% active | AID 504810;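 active means activity change below a set negative limit, meaning inhibition stronger than a set level, cut at about -70% in these data; inconclusive means activity change between two set negative limits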
#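 TSHR-expressing cells were treated with compounds, then stimulated with TSH at EC80 (4nM final) for 2 hours at 37 deg C. Cellular cAMP was measured by HTRF competition between lysate cAMP and cAMP-d2 for a cryptate-labelled anti-cAMP antibody.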
# GLS inhibitor = blocks human kidney-isoform glutaminase activity; 410,000 tested, 0.21% active; Potency, µM (titrated, usually from 45.5 µM), usual class: inhibitors; O94925; GLS enzymatic activity, qHTS titration
# Target sequence (O94925 whole entry, looked up, canonical isoform): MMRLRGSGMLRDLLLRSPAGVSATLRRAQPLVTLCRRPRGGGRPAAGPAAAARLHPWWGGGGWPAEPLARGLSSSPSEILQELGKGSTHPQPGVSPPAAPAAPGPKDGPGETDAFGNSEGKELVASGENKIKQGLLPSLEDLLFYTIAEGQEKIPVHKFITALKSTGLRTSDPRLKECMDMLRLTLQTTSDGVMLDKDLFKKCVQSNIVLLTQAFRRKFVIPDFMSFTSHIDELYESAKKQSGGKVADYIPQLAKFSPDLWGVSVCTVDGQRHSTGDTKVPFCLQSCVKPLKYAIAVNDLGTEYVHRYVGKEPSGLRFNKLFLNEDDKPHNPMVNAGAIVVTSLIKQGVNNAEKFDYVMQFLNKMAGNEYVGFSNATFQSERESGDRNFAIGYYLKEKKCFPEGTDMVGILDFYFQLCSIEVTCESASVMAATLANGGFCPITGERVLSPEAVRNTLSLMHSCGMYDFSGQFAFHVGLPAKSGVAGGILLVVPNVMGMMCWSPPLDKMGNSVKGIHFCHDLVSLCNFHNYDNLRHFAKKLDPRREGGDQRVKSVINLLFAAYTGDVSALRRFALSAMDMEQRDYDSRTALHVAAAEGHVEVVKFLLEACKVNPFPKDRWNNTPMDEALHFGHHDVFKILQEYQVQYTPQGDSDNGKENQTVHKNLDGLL
#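 Human kidney-isoform GLS in 45 mM KH2PO4 pH 8.2, 0.02% Tween-20, with compound, started with 1mM L-Glutamine (added stock). Glutamate oxidase/HRP/Amplex red coupled fluorescence read at start and after 30 min at RT.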
# Numbers stand for hits; 0 = inactive; ? = inconclusive; - = no result shown; [ ] = remark or other dose. Sampled rows, rich in hits. Any-hit rate of the full collection: about 1.4%. Unless noted, the call rests on the fitted dose curve; in most records, active means well fitted curve in the direction sought with a large enough effect; inconclusive means small, poorly fitted or top-dose-only effect, or another doubt; inactive means no such curve, though single readings can be large; an effect the other way counts as inactive or inconclusive.
SMILES,BRCA1 expr up,p53 reactivator,TCR act,N370S GC,TSHR antag,GLS inhibitor
NC(=O)c1cc[n+](CC2=C(C(=O)O)N3C(=O)[C@@H](NC(=O)C(c4ccccc4)S(=O)(=O)[O-])[C@H]3SC2)cc1 (stereo partly drawn),0,0,0,0,0,0.79µM
CCCCc1nc2cc(C(=O)N3CCC(O)CC3)ccc2o1,3.55µM,0,0,0,0,0
O=C(CSc1nnc(-c2ccc(F)cc2)o1)NC1CCCCC1,0,0,0,0,0,0
CC(=O)OCC1=C[C@H]2[C@@H]3C(C)(C)[C@]3(OC(C)=O)C[C@@H](C)[C@]2(O)[C@@H]2C=C(C)C(=O)[C@@]2(O)C1,-,-,-,0,-,-
COc1cccc(-c2nnc(-c3ccc4ccccc4c3)o2)c1,?,-,0,-,-,0
O=[N+]([O-])c1cc(C=NN2CCCCCC2)ccc1Cl,2.82µM,-,0,-,-,0
CCCCCCCCCCCCCC[C@@H](O)[C@@H](O)[C@@H](N)CO,-,-,-,0,-,-
O=[N+]([O-])c1ccc(-c2nc(-c3ccncc3)no2)cc1,2.51µM,0,0,0,0,0
CCN1CCN(C(CC(C)C)c2nnnn2CS(=O)(=O)c2ccc(C)cc2)CC1 (stereo not drawn),0,0,0,22.4µM,0,0
CCC(=O)NCC(=O)OCC(=O)c1ccccc1,0,0,0,0,0,25µM
COc1cc(C)c(C)cc1S(=O)(=O)Nc1cccc(-c2ccc(N3CCOCC3)nn2)c1,-,-,-,-,-,0
COc1ccc(C2=Nn3c(nnc3-c3cc(OC)ccc3OC)SC2)c(OC)c1,-,-,-,0,-,-
COc1ccc2[nH]c(C)c(C(=O)CN(C)CC(OC)OC)c2c1,0,-,-,-,-,-
O=C(Cn1cc(C(F)(F)F)cc(Cl)c1=O)NCc1ccc(F)cc1,11.2µM,?,0,0,0,0
Cc1ccc(NC2=Nc3ccccc3CC2)cc1,0,0,0,0,0,0
Cc1ccc(Cn2nc(C)cc2C(=O)Nc2ccc(Cl)cc2)cc1,0,0,0,0,0,0
CC(=O)Nc1cccc(OCc2ccc([N+](=O)[O-])cc2)c1,11µM,-,-,-,-,0
C=C1NN(Cc2ccccc2)C(=O)N1c1ccc(OC)cc1,0,-,-,-,-,-
CCCN1CNc2c(c(=O)[nH]c(=S)n2CCc2cccc(C)c2)C1,0,-,-,-,-,-
CC1(C)S[C@@H]2[C@H](NC(=O)[C@H](N)c3ccccc3)C(=O)N2[C@@H]1C(=O)OCOC(=O)[C@@H]1N2C(=O)C[C@@H]2S(O)(O)C1(C)C,-,-,-,-,-,0
COc1ccc(-c2nnc(SCC(=O)N3CCOCC3)o2)cc1,?,?,0,0,0,0
O=c1sc2ccccc2c(=O)n1Cc1ccccc1F,0,0,-,?,0,13µM
O=C(NC1CC1)c1ccc2nc(-c3ccco3)c(-c3ccco3)nc2c1,0,-,-,-,-,-
Cc1ccccc1NC(=O)COc1ccccc1C(=O)Nc1ccccc1,0,-,-,-,-,-
C=C1C=C(C(F)F)n2ncc(C(=O)NCc3ccc(OC)cc3)c2N1,0,-,-,-,-,-
SMILES,BRCA1 expr up,p53 reactivator,TCR act,N370S GC,TSHR antag,GLS inhibitor
CNc1c(NC(=O)c2ccc3c(c2)OCO3)c(=O)oc2ccccc12,0,0,0,0,-135.9,0
COC(=O)c1ccccc1NC(=O)c1cnn2c1NC(=C1CC1)C=C2C(F)F,0,-,-,-,-,-
Cc1ccc2nc(NC(=O)C3CCN(S(=O)(=O)c4cc([N+](=O)[O-])ccc4Cl)CC3)sc2c1,0,?,0,0,0,0
COc1ccc(NC(=O)/C=C/c2ccccc2)cn1,8.91µM,?,0,0,0,0
CCCCCOc1ccc(CN2CCOCC2)cc1Cl,8.91µM,?,0,0,0,0
CCOC(=O)c1sc(NNC(=O)c2ccc(F)cc2)nc1C,0,0,0,0,0,?
COc1ccc(C(=S)N2CCC(C(N)=O)CC2)cc1Br,0,0,0,0,0,0
Cn1c(=O)c2[nH]c(-c3ccccc3Cl)c(O)c2n(C)c1=O,0,0,0,0,0,22.4µM
Cc1c2ccccc2nc2c(F)c(N(C)C)c(F)c(F)c12,12.6µM,?,0,0,0,0
CC(C)c1nc2ccc(C(=O)NCc3ccc(F)cc3)cc2o1,-,-,-,-,-,0
CC1=NN(c2cccc(C(=O)O)c2)C(=O)/C1=C\C=C/c1ccccc1,0,0,0,0,0,15.8µM
O=C(Nc1cc(S(=O)(=O)N2CCOCC2)ccc1N1CCCC1)c1ccc2c(c1)S(=O)(=O)c1ccccc1C2=O,0,0,0,0,0,7.94µM
Cc1csc2c(N3CCCCC3)ncnc12,11.2µM,0,0,0,0,0
Clc1cccc(-c2nnc(-c3ccccc3)o2)c1,0,-,0,0,0,0
S=Cc1ccc(/C=C/c2ccnc3ccccc23)cc1,0,-,-,-,-,-
C/C(=N/OCc1ccc(Br)cc1)c1ccccn1,3.5µM,?,0,0,0,0
O=[N+]([O-])c1cc(/C=N/N2CCN(c3ccccc3)CC2)ccc1Cl,0,0,0,0,0,0
CCOc1ccc(/C=C/c2ccnc3ccccc23)cc1OCC,0,-,-,-,-,-
O=C(Nc1ccc2[nH]ncc2c1)c1ccccc1Br,?,?,-,0,0,0
CCN1CCc2c(sc(NC(=S)NC(=O)c3cccc(F)c3)c2C(N)=O)C1,0,-,-,-,-,-
NC(=O)C1CCN(Cc2ccc(OCc3ccccc3)cc2)CC1,11.2µM,0,-,0,0,0
O=c1c2ccc(F)cc2sn1-c1ccccc1,0,-,-,-,-,7.08µM
COc1cccc(NC(=O)CN(C)C(=O)CNC(=O)c2sc3ccccc3c2Cl)c1,?,?,0,-,0,0
O/N=C/c1ccccc1OCc1ccccc1F,0,0,0,0,0,0
O=C(CSc1nncs1)N1c2ccccc2Sc2ccccc21,0,0,0,0,-71,0
SMILES,BRCA1 expr up,p53 reactivator,TCR act,N370S GC,TSHR antag,GLS inhibitor
COc1ccccc1C(O)Cc1nc2ccccc2n1C (stereo not drawn),10µM,0,0,-,0,0
COC(=O)c1ccc(COC(=O)c2ccc(SC)cc2OC)cc1,8.91µM,?,0,0,0,0
CCOC(=O)c1cc(-c2ccc(C)cc2)nn1Cc1ccccc1,10µM,-,-,-,-,0
COc1ccc(C(=O)/C(Br)=C/C(=O)O)cc1,-,-,-,-,-,0
CCC(=O)Nc1ccccc1C(=O)OCC(=O)c1ccccc1,2µM,0,0,0,0,0
CSc1ccccc1OCc1cc(C(=O)NCc2cccc(C)n2)no1,6.31µM,?,0,0,0,0
c1ccc(COc2ccc(OCCCN3CCCCC3)cc2)cc1,?,?,0,0,0,0
O=C(NCc1ccco1)c1cc(-c2ccc(F)cc2)on1,8.91µM,?,-,0,0,0
CSc1ccccc1OCc1cc(C(=O)N(C)Cc2nonc2C)no1,11.2µM,0,0,0,0,0
Cc1cc(C)n(-c2ccc(C(=O)Nc3ccc4c(c3)OCO4)cc2)n1,?,0,0,0,0,0
O=C1NC(=O)/C(=C/c2ccc3c(c2)OC(F)(F)O3)S1,-,-,-,-,0,-
COc1cc(/C=N/n2cnnc2)ccc1OCc1ccccc1,0,0,0,0,0,0
